Screening data as filed in PubChem BioAssay.
EBNA-1 inh: blocks EBNA-1 binding to DNA. 300,000 tested, 0.34% active. EBNA-1 DNA binding, fluorescence polarization. AID 1950. inhibition, % at 14.8 µM; in the data active means inhibition above about 28%
PAFAH2 inh: inhibitors of human PAFAH2; Q99487; recombinant PAFAH2, FP-rhodamine activity probe, fluorescence polarization; inhibition, % at 3.39 µM; 340,000 tested, 0.99% active; AID 492956;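 active means inhibition above the mean over all tested compounds plus 3 SD, cut at about 30% in these data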;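 further: inhibitors block probe labeling of enzyme so polarization drops; 0% = enzyme with DMSO and 100% = wells lacking PAFAH2 protein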
ZTA DNA inh: blocks Epstein-Barr virus ZTA, an EBNA-1 counter-screen; 320,000 tested, 0.15% active; AID 2234; P03206; inhibition, % at 11 µM; ZTA-DNA binding, fluorescence polarization; in the data active means inhibition above about 33%
pPAFAH FP inh: inhibitors of human plasma PAF acetylhydrolase (pPAFAH); Q13093; recombinant pPAFAH, FP-rhodamine probe fluorescence polarization; inhibition, % at 3.39 µM; 330,000 tested, 1.5% active;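 active means inhibition above the mean inhibition across the screen plus 3 SD, cut at about 25% in these data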;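 further: inhibitors block binding of the rhodamine activity-based probe so polarization drops; 0% = enzyme with DMSO and 100% = wells lacking pPAFAH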
Target sequence (Q13093 whole entry, looked up): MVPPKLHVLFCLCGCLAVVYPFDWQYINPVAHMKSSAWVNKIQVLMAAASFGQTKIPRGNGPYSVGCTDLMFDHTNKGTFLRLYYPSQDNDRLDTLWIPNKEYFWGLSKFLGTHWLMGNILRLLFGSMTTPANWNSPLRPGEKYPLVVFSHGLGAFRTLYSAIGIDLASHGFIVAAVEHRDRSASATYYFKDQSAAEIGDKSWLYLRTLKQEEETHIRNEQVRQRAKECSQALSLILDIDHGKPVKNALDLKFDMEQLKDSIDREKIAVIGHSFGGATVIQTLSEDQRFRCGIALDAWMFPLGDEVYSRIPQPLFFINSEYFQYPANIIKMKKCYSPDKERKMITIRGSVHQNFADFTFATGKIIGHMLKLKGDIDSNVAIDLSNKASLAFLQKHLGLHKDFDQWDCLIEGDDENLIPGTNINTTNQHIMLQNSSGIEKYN
PAFAH1B3 FP inh: inhibitors of human PAFAH1B3; Q15102; recombinant PAFAH1B3, FP-rhodamine probe, fluorescence polarization; inhibition, % at 3.39 µM; 340,000 tested, 0.28% active;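 active means inhibition above the screen-wide average of all tested compounds plus 3 SD, cut at about 25% in these data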;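 further: 0% = enzyme with DMSO only and 100% = wells lacking PAFAH1B3 protein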
PAFAH1B2 inh: PAFAH1B2 (human) inhibition | P68402 | inhibition, % at 3.39 µM | recombinant PAFAH1B2, FP-rhodamine activity probe, fluorescence polarization | 340,000 tested, 1.2% active | AID 492953;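 active means inhibition above the mean of all tested compounds plus 3 SD, cut at about 24% in these data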;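 further: 0% = enzyme with DMSO and 100% = wells lacking PAFAH1B2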
ZTA inh confirm: EBV ZTA DNA binding inhibition, confirmation. AID 2361. 320 tested, 30% active. shares compounds with ZTA DNA inh. Zta-ZRE DNA binding, fluorescence polarization. inhibition, % at 11.1 µM;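 active means mean inhibition across triplicate runs above the hit threshold derived for the original primary screen, cut at about 33% in these data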;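 further: 0% = Zta with DMSO and 100% = wells lacking Zta protein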
EBNA-1 counter: counter-screen for ZTA inhibitors: EBNA-1 DNA binding inhibition. shares compounds with ZTA DNA inh. fluorescence polarization. inhibition, % at 14.8 µM. 320 tested, under 10 active. AID 2362; call rule not given here
* = called active by the depositor; nt = not tested or not shown; ! = not active in a repeat. Most compounds without a hit are left out; they make up all but 2.9% or so of the library.

SMILES	EBNA-1 inh	PAFAH2 inh	ZTA DNA inh	pPAFAH FP inh	PAFAH1B3 FP inh	PAFAH1B2 inh	ZTA inh confirm	EBNA-1 counter
C/C(=N\NC(=S)NCCc1ccccc1)c1ccc(C#N)cc1	14	-1	38*	1	14	8	5	23
Cc1ccc(SCC(=O)OCc2csc(CC(=O)Nc3ccccc3C)n2)cc1C	nt	-4	-12	11	-1	9	nt	nt
CCOC(=O)Cc1csc(NC(=O)COc2ccccc2OCC)n1	-9	7	48*	1	0	0	-4	-10
Cc1c(C)n(Cc2ccccc2)c2ncnc(NN)c12	13	-5	39*	5	3	4	-2	0
CC(C)N(Cc1ccccc1)C(=O)CN1C(=O)NC2(CCCc3ccccc32)C1=O (centres undefined)	10	-4	2	6	-2	15	nt	nt
COc1ccc(Cl)cc1C(=O)Nc1cccc(-c2ccc3nncn3n2)c1	4	19	92*	10	1	4	118*	10
CC1(C)C[C@@H]1C(=O)N/C(=C\CCCCSC[C@H](N)C(=O)O)C(=O)O	4	-1	-1	5	8	0	nt	nt
CC(=O)NCc1ccc(C(=O)COC(=O)COc2ccccc2)s1	nt	1	7	15	10	-2	nt	nt
O=C(O)c1ccc(-c2ccc(/C=c3/sc4nc5ccccc5n4c3=O)o2)cc1Cl	-5	23	34*	27*	26*	15	53*	-4
N[C@@H](Cc1ccc(O)c(O)c1)C(=O)O	nt	-1	nt	nt	10	1	nt	nt
CC1C/C(=C/c2ccncc2)C(=O)/C(=C/c2ccncc2)C1 (centres undefined)	-5	5	43*	-3	7	3	48*	3
COc1ccc(NC(=O)CSc2nc3sc4c(c3c(=O)n2-c2ccc(OC)cc2)CCN(C)C4)cc1	7	-7	34*	3	-10	1	2	-2
CCOC(=O)C1CCCCN1Cc1ccc(F)c(Br)c1 (centres undefined)	-11	1	-1	-10	6	1	nt	nt
N/C(=N\OC(=O)COc1ccc(Br)cc1Cl)c1ccccn1	-13	10	74*	1	-2	3	6	-10
CCCCn1c(N)c(N(CC(C)C)C(=O)CCCc2nc3ccccc3c(=O)[nH]2)c(=O)[nH]c1=O	-14	-3	3	-2	4	4	nt	nt
COC(=O)C(Cc1ccc(O)cc1)NC(=O)c1ccccc1 (centres undefined)	-15	-3	-3	7	3	3	nt	nt
CCOC(=O)c1ccc(NC(=O)CCc2nc(-c3ccc(C)cc3)no2)cc1	8	-15	35*	-7	-5	-4	-4	-7
CC(=O)Nc1ccc2[nH]c(C)cc(=O)c2c1	11	3	87*	1	1	0	2	-5
O=C(CCNS(=O)(=O)c1c(Cl)cccc1Cl)OCC(=O)c1ccccc1	1	-6	-1	9	12	-6	nt	nt
CCOC(=O)C(C)Sc1ncc(-c2ccccc2)cn1 (centres undefined)	-2	2	79*	5	0	6	-2	-9
Cc1onc(-c2ccccc2)c1-c1nc2cc(Cl)ccc2c(=O)o1	-1	nt	6	-9	nt	nt	nt	nt
O=c1[nH]c(/C=C/c2ccc(Cl)cc2Cl)c([N+](=O)[O-])c(=O)[nH]1	16	4	55*	0	9	17	53*	1
COc1ccc(-n2nnc3c(=O)n(CC(=O)N4CCCc5ccccc54)cnc32)cc1	15	-2	36*	6	-8	-7	3	-8
CCCCC1(C)NC(=O)N(CC(=O)Nc2ccc(S(=O)(=O)N3CCOCC3)cc2)C1=O (centres undefined)	16	5	47*	7	9	2	-1	-5
CN1CCc2nc3ccc(Cl)cc3c(-c3ccccc3Cl)c2C1	-3	5	7	-2	-5	0	nt	nt
SMILES	EBNA-1 inh	PAFAH2 inh	ZTA DNA inh	pPAFAH FP inh	PAFAH1B3 FP inh	PAFAH1B2 inh	ZTA inh confirm	EBNA-1 counter
CN1CCC(OC(c2ccccc2)c2ccccc2)CC1	7	-8	60*	10	8	-1	13	7
CC1(C)CC(=O)C=C(c2ccc(-c3ccccc3)cc2)C1	nt	-3	48*	3	6	5	30	9
COc1cc(NS(=O)(=O)c2cc3c(cc2C)NC(=O)CO3)cc(OC)c1	10	-2	-1	5	1	3	nt	nt
C#CCOCCOCCOCCNc1nc(N2CCN(C(=O)CCCCCCCCCCNC(=O)[C@H](CCCCN)n3cc(C)nn3)CC2)nc(N2CCN(C(=O)CCCCCCCCCCNC(=O)[C@@H]([C@H](C)CC)n3cc(CCCCCN)nn3)CC2)n1	0	-6	70*	0	21	-4	44*	-7
O=C(c1cc(S(=O)(=O)N2CCOCC2)c(Cl)cc1Cl)N1CCCC1	nt	-4	nt	nt	2	3	nt	nt
COc1ccc(-c2coc3c(CN4CCCCC4)c(O)c(CN4CCCCC4)c(O)c3c2=O)cc1	-4	nt	73*	8	nt	nt	2	-10
COc1ccc(C(=O)NC(=S)NNC(=O)c2ccco2)cc1	5	-8	1	-1	3	4	nt	nt
C#CCOCCOCCOCCNc1nc(N2CCN(C(=O)CCCCCCCCCCNC(=O)[C@@H](CCSC)n3cc(CCO)nn3)CC2)nc(N2CCN(C(=O)CCCCCCCCCCNC(=O)[C@H]([C@@H](C)CC)n3cc(CCCCCN)nn3)CC2)n1	13	nt	70*	-7	nt	nt	43*	4
O=c1[nH]c(/C=C\c2cccc(Cl)c2)nc(O)c1[N+](=O)[O-]	3	5	40*	0	12	33*	38*	4
COc1ccc(NS(=O)(=O)c2cc(NC(=O)Cc3cccs3)ccc2C)cc1	-5	-2	0	7	11	0	nt	nt
O=C(Nc1ccccc1Sc1ccccc1)c1ccccc1F	-7	1	37*	31*	9	-3	-2	-5
